# Experimental data as given in PMC4552634, “A New Set of Chemical Starting Points with Plasmodium falciparum Transmission-Blocking Potential for Antimalarial Drug Discovery” (PLoS ONE, 2015).
# Read-outs that look alike come from different tables or passages of the source. Among all 13,000 compounds or so, about 3,200 (25%) showed an effect of 50% or more. This is one part of the list.
# System: P. falciparum stage V gametocytes
# Design: BacTiter-Glo ATP luminescence viability of purified stage V gametocytes in 384-well plates, per cent inhibition versus DMSO
# Details: 48 h, 5 µM, inhibitor
Structure (SMILES),% Inhibition [%],% Inhibition (% Inhibition) [%]
COc1ccc(C2C(C(=O)Nc3cc(C)ccc3OC)c3ccccc3C(=O)N2C)cc1 (stereo not drawn) [TCMDC-123595],25.42,–
CN(C)c1ccc(-c2ccc(C(=O)NC3CCN(Cc4ccc5c(c4)OCCO5)CC3)s2)cc1 [TCMDC-134339],-48.84,–
O=C(C=Cc1ccc(Cl)c(Cl)c1)NCCCCCN1CCCC(CCCNC(=O)C2CC2c2ccccc2)C1 (stereo not drawn) [TCMDC-139578],25.82,–
COc1cc(-c2nc3ccc(N4CCN(C)CC4)cc3[nH]2)cc(OC)c1OC [TCMDC-124585],-16.2,–
CO/C(=C\C=C/c1cc2cc(Cl)c(Cl)cc2[nH]1)C(=O)NC1CC(C)(C)N(C)C(C)(C)C1 [TCMDC-139106],-40.37,–
Cc1ccc(C)c(C=CC(=O)NC2CCC(CN3CCC(c4c[nH]c5ccccc45)CC3)CC2)c1 (centres unmarked) [TCMDC-139916],–,-2.713
COc1ccc(CNC(=O)c2cc3c(=O)n4ccccc4nc3n(CCc3ccccc3)c2=N)cc1 [TCMDC-124474],-41.5,–
CCN1CCN(Cc2c(O)ccc3c(=O)c(Oc4cc(C)cc(C)c4)c(C(F)(F)F)oc23)CC1 [TCMDC-125696],11.78,–
CCSc1ccccc1CON1C(N)=NC(N)=NC1(C)C [TCMDC-131324],26.32,–
COc1ccc(-c2cccc(NC(=O)c3cccc(Cl)c3)c2)cc1CN1CCCC1 [TCMDC-132615],79.62,–
OC(CNC1CCCCC1)Cn1c2ccccc2c2ccccc21 (stereo not drawn) [TCMDC-124168],90.81,–
COc1ccc2nccc(N(C)CC3(O)CCN(CCc4ccc5c(c4)OCCO5)CC3)c2n1 [TCMDC-141473],35.78,–
CC(C)CCCC(C)(C)NC[C@@H](O)[C@H](Cc1ccccc1)NC(=O)c1cc(NC(C)C)cc(N2CCCCS2(=O)=O)c1 [TCMDC-135206],89.31,–
CCc1cc(Br)c(CNCCCNc2cc(=O)c3ccccc3[nH]2)s1 [TCMDC-140745],-24.29,–
O=C(O)c1ccc2c(c1)N(C(=O)CNCc1ccc(F)cc1)CC(=O)N2CCCc1ccccc1 [TCMDC-140379],-9.998,–
Cc1ccc(/C=C/C(=O)NC2CCC(CN3CCC(c4c[nH]c5ccccc45)CC3)CC2)cc1 (centres unmarked) [TCMDC-139702],–,110
CC12CCC(C(=O)N(CC(O)Cn3c4ccc(Cl)cc4c4cc(Cl)ccc43)C1=O)C2(C)C (centres unmarked) [TCMDC-125719],82.98,–
NC1CCN(CCNCc2cccc(-c3ccc(-c4nc5ccc(F)cc5[nH]4)cc3)c2)C1 (centres unmarked) [TCMDC-133857],75.97,–
COc1cccc2sc(Nc3nc(-c4ccccn4)cs3)nc12 [TCMDC-125543],33.34,–
COc1ccc2nc3cc(Cl)ccc3c(Nc3ccc(C(=O)O)cc3)c2c1.Cl [TCMDC-138029],43.24,–
Cc1ccc(C)c(C=CC(=O)NC2CCC(CN3CCC(c4c[nH]c5ccccc45)CC3)CC2)c1 (centres unmarked) [TCMDC-139904],–,66.94

Structure (SMILES),% Inhibition [%],% Inhibition (% Inhibition) [%]
CC(=O)Nc1ccc(C(=O)Nc2cccc(-c3cccc(-c4nc5ccc(F)cc5[nH]4)c3)c2)cn1 [TCMDC-136824],-57.69,–
CC(C)NCc1ccc(-c2cccc(-c3nc4ccccc4[nH]3)c2)cc1 [TCMDC-132550],-10.92,–
Cc1ccc(/C=C/C(=O)NC2CCC(CN3CCC(c4c[nH]c5ccccc45)CC3)CC2)cc1 (centres unmarked) [TCMDC-139717],–,80.48
Cc1cc2ncn(-c3nccc(NCc4cccnc4)n3)c2cc1C [TCMDC-135879],55.3,–
CCOc1cc(C(=O)NCCCN2CCN(c3cccc(Cl)c3)CC2)ccc1-c1nc2cc(Cl)c(F)cc2[nH]1 [TCMDC-140097],-13.16,–
CN(C)CC(O)C(c1ccccc1)c1ccc(Cl)cc1 (stereo not drawn) [TCMDC-131413],8.677,–
N#Cc1ccc(-c2cnc3ccc(NCCc4cccnc4)nn23)cc1 [TCMDC-136679],23.92,–
COc1ccc(-c2ccc(NC(=O)c3ccc(Cl)cc3)cc2)cc1CN(C)CCO [TCMDC-132513],86.93,–
CC1(C)C(N(O)C(=O)Nc2ccc(Cl)c(Cl)c2)N(c2ccc(Cl)c(Cl)c2)C(=O)N1CCc1ccccc1 (stereo not drawn) [TCMDC-125555],-2.423,–
N#Cc1cccc(C(=O)Nc2cccc(-c3ccc(CN4CCC(O)CC4)cc3)c2)c1 [TCMDC-132652],-17.85,–
COc1ccc2c(c1)c(C1CCN(CCCCNC(=O)c3ccc(-c4ccc(C(F)(F)F)cc4)cc3)CC1)cn2C(C)C [TCMDC-138801],16.06,–
FC(F)(F)c1ccc2nc(-c3ccc(-c4ccc(CNCCN5CCNCC5)cc4)cc3)[nH]c2c1 [TCMDC-132865],81.47,–
Cc1c(C(=O)N2CCCC(C(F)(F)F)C2)sc2cccc(F)c12 (centres unmarked) [TCMDC-124598],6.461,–
Cc1ccc2nc(Nc3ccc(Nc4nc5ccc(C)cc5[nH]4)c(C)c3)[nH]c2c1 [TCMDC-131952],-70.19,–
Brc1ccc(Nc2nc(NCc3ccccc3)c3ccccc3n2)cc1 [TCMDC-124574],42.06,–
Cc1cc(C)c2c(c1)C(=NO)CCN2 [TCMDC-140382],-79.12,–
CCc1cn2c3c(cc(C(=O)N[C@@H](Cc4ccccc4)[C@H](O)CNC4CCOCC4)cc13)N(C(C)C)S(=O)(=O)CC2 [TCMDC-135506],37.66,–
Cc1ccc(/C=C/C(=O)NC2CCC(CN3CCC(c4c[nH]c5ccccc45)CC3)CC2)cc1C (centres unmarked) [TCMDC-139760],–,36.59
O=S(=O)(NCCN1CCCC1)c1cccc(-c2ccc(CNCc3ccc(F)cc3)cc2)c1 [TCMDC-132289],105.2,–
c1ccc(-c2cc3cccc(-c4nc5ccncc5[nH]4)c3o2)cc1 [TCMDC-140516],7.065,–
